# Measured values: PubChem BioAssay (EPA / NIEHS)
# Inconclusive results are not listed. Active and inactive are the calls of the source. The calls were made as follows: active = hit-call score of the fitted dose curve at least 0.9, where 1 is the maximum; inconclusive = response in the unintended direction; inactive = score below 0.9.
# What was measured:
# [1] = TOX21_p53_BLA_p2_viability: Viability Assessment in the Tox21 HCT-116 p53 Agonism Beta-lactamase Assay, Phase 2 (AID 2283591);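 also: actives lower the ATP signal meaning cytotoxicity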
# Procedure, shortened: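 HCT116 p53-bla cells, 4000/well, dosed after 5 h plating (217-fold dilution of DMSO stocks) and incubated 16 h at 37C. Viability taken as cellular ATP by CellTiter-Glo luminescence after 30 min RT; signal loss marks cytotoxicity.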
# [2] = biological target: Cellular tumor antigen p53 (Homo sapiens) (UniProt P04637); test: TOX21_p53_BLA_p2_ratio: Tox21 HCT-116 p53 Agonism Beta-lactamase Assay, Ratio, Phase 2 (AID 2283592)
# Procedure, shortened: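 First, HCT116 reporter cells settle for 5 h at 37C. Next, DMSO compound solutions are pinned in (217-fold dilution) and left 16 h. Finally, CCF4-AM substrate is loaded 2 h at room temperature and the 460/530 nm ratio read.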
# [3] = TOX21_p53_BLA_p3_viability: Viability Assessment in the Tox21 HCT-116 p53 Agonism Beta-lactamase Assay, Phase 3 (AID 2283593);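 also: cells exposed to compound for 16 h before reading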
# Procedure, shortened: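 HCT116 cells, 4000/well, dosed 5 h after plating by pin transfer (217-fold dilution from DMSO stock) and incubated 16 h at 37C, 5% CO2. Viability read as ATP luminescence with CellTiter-Glo after 30 min at room temperature.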
# [4] = biological target: Cellular tumor antigen p53 (Homo sapiens) (UniProt P04637); test: TOX21_p53_BLA_p3_ratio: Tox21 HCT-116 p53 Agonism Beta-lactamase Assay, Ratio, Phase 3 (AID 2283596)
# Procedure, shortened: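 Cells were seeded at 4000/well, rested 5 h at 37C, then dosed with DMSO compound solutions (217-fold dilution) for 16 h. CCF4-AM substrate was loaded for 2 h at room temperature, and the 460/530 nm emission ratio was fitted for gain of signal versus DMSO.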
# [5] = TOX21_p53_BLA_p4_viability: Viability Assessment in the Tox21 HCT-116 p53 Agonism Beta-lactamase Assay, Phase 4 (AID 2283597);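 also: hits lower the luminescence signal meaning cytotoxicity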
# Procedure, shortened: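 4000 HCT116 cells per well; 5 h attachment; compounds from DMSO, 217-fold dilution; 16 h at 37C. Then CCF4-AM, 2 h RT, followed by CellTiter-Glo, 30 min RT, luminescence. Decrease = cytotoxicity.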
# [6] = biological target: Cellular tumor antigen p53 (Homo sapiens) (UniProt P04637); test: TOX21_p53_BLA_p5_ratio: Tox21 HCT-116 p53 Agonism Beta-lactamase Assay, Ratio, Phase 5 (AID 2283599)
# Procedure, shortened: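 HCT-116 p53-bla cells (4000/well) plated 5 h, dosed with compound (217-fold DMSO dilution) for 16 h at 37 C; CCF4-AM substrate 2 h at room temperature. Activity is the 460/530 nm emission ratio (405 nm excitation), fitted in gain-of-signal direction versus DMSO.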
# [7] = TOX21_p53_BLA_p5_viability: Viability Assessment in the Tox21 HCT-116 p53 Agonism Beta-lactamase Assay, Phase 5 (AID 2283600)
# Procedure, shortened: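 Decreased CellTiter-Glo luminescence denotes lost viability. Exposure: 16 h at 37C, 5% CO2, with compounds from DMSO stocks diluted 217-fold in wells of 4000 cells.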
# [8] = biological target: Cellular tumor antigen p53 (Homo sapiens) (UniProt P04637); test: TOX21_p53_BLA_p4_ratio: Tox21 HCT-116 p53 Agonism Beta-lactamase Assay, Ratio, Phase 4 (AID 2283601)
# Procedure, shortened: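 HCT-116 p53 beta-lactamase reporter cells (4000/well) preincubated 5 h, then compound (217-fold dilution of DMSO stock) for 16 h at 37C. CCF4-AM substrate added 2 h at room temperature; 460/530 nm emission ratio fitted upward versus DMSO.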
# Cellular tumor antigen p53 (Homo sapiens), sequence (P04637 whole entry, looked up): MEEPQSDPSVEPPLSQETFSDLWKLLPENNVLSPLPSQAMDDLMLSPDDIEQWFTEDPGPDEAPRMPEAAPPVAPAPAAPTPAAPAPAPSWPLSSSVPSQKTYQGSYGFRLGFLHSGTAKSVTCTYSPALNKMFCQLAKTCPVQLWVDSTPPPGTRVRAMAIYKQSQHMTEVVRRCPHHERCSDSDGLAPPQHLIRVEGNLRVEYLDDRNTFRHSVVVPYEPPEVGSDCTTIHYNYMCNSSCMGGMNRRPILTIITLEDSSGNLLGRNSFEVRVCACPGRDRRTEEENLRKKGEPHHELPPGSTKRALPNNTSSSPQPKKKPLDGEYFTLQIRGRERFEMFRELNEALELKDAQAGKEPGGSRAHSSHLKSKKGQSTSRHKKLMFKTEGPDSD
Compound,outcome [1],outcome [2],outcome [3],outcome [4],AC50 [5],outcome [6],outcome [7],outcome [8],outcome [5],AC50 [6],AC50 [1],AC50 [3],AC50 [4],AC50 [7],AC50 [8],AC50 [2]
CC(C(=O)O)c1ccc(C2CCCCC2)c2ccccc12 (centres undefined),inactive,inactive,inactive,inactive,31.1 µM (active),inactive,inactive,inactive,–,–,–,–,–,–,–,–
O=P(O)(OCc1ccccc1)OCc1ccccc1,inactive,inactive,inactive,inactive,–,–,inactive,inactive,inactive,86.9 µM (active),–,–,–,–,–,–
Cc1ccc(S(=O)(=O)NC(=O)NN2CC3CCCC3C2)cc1 (centres undefined),inactive,inactive,inactive,inactive,–,inactive,inactive,inactive,inactive,–,–,–,–,–,–,–
Nc1ccc(C(=O)Oc2ccccc2)c(O)c1,inactive,inactive,inactive,inactive,–,inactive,inactive,inactive,inactive,–,–,–,–,–,–,–
CO[C@H]1C[C@H](O[C@H]2[C@H](C)O[C@@H](O[C@@H]3/C(C)=C/C[C@@H]4C[C@@H](C[C@]5(C=C[C@H](C)[C@@H](C6CCCCC6)O5)O4)OC(=O)[C@@H]4C=C(C)[C@@H](O)[C@H]5OC/C(=C\C=C\[C@@H]3C)[C@]54O)C[C@@H]2OC)O[C@@H](C)[C@@H]1O,–,inactive,–,–,5.07 µM (active),–,–,inactive,–,7.81 µM (active),5.93 µM (active),9.45 µM (active),15.8 µM (active),6.84 µM (active),–,–
CCOC(=O)C=CC(=O)O,inactive,inactive,inactive,inactive,–,inactive,inactive,inactive,inactive,–,–,–,–,–,–,–
O=C1c2c(O)cccc2[C@H]([C@@H]2O[C@H](CO)[C@@H](O)[C@H](O)[C@H]2O)c2cc(CO)cc(O)c21,inactive,inactive,inactive,inactive,–,inactive,inactive,inactive,inactive,–,–,–,–,–,–,–
O=C(Nc1ccc(S(=O)(=O)N2CCOCC2)cc1)c1cc(Cl)ccc1NS(=O)(=O)c1ccc(Cl)s1,inactive,inactive,inactive,inactive,22 µM (active),–,inactive,–,–,21.7 µM (active),–,–,–,–,36.5 µM (active),–
CCOc1ccc([N+](=O)[O-])cc1,inactive,inactive,–,–,46.7 µM (active),–,–,–,–,84.9 µM (active),–,70.9 µM (active),80.9 µM (active),61.1 µM (active),81.5 µM (active),–
CCCC(CCC)C(=O)OC1C[C@H]2CC[C@@H](C1)[N+]2(C)C (some centres undefined),inactive,inactive,inactive,inactive,–,inactive,inactive,inactive,inactive,–,–,–,–,–,–,–
O=C(CCCN1CCC(O)(c2ccc(Br)cc2)CC1)c1ccc(F)cc1,inactive,inactive,inactive,inactive,–,inactive,inactive,inactive,inactive,–,–,–,–,–,–,–
O=c1c(-c2ccccc2)c1-c1ccccc1,inactive,–,inactive,–,–,inactive,inactive,inactive,inactive,–,–,–,22.2 µM (active),–,–,23.8 µM (active)
O=C(O)c1cc(O)c(O)c(O)c1,inactive,inactive,inactive,inactive,–,inactive,inactive,inactive,inactive,–,–,–,–,–,–,–
CC[C@H]1CN2CCc3cc(OC)c(OC)cc3[C@@H]2C[C@@H]1C[C@H]1NCCc2cc(OC)c(OC)cc21,inactive,inactive,inactive,inactive,–,inactive,inactive,inactive,inactive,–,–,–,–,–,–,–
CCNC(=O)N1CCN(CCCC(c2ccc(F)cc2)c2ccc(F)cc2)CC1,inactive,inactive,inactive,inactive,–,inactive,inactive,inactive,inactive,–,–,–,–,–,–,–
C[C@@H]1CCC2[C@@H](C)[C@@H](O)O[C@@H]3O[C@@]4(C)CC[C@@H]1[C@@]23OO4 (some centres undefined),inactive,inactive,inactive,inactive,–,inactive,inactive,inactive,inactive,–,–,–,–,–,–,–
CCC(C)[C@H]1O[C@]2(C=C[C@@H]1C)C[C@@H]1C[C@@H](C/C=C(\C)[C@@H](O[C@H]3C[C@H](OC)[C@@H](O[C@H]4C[C@H](OC)[C@H](NC(C)=O)[C@H](C)O4)[C@H](C)O3)[C@@H](C)/C=C/C=C3\CO[C@@H]4[C@H](O)C(C)=C[C@@H](C(=O)O1)[C@]34O)O2 (some centres undefined),–,–,–,–,9.38 µM (active),–,–,–,–,22.3 µM (active),13 µM (active),23 µM (active),34.5 µM (active),15.8 µM (active),12 µM (active),15 µM (active)
CCCCCCCC(=O)CC[C@@H]1[C@@H](C/C=C\CCCC(=O)OC(C)C)[C@@H](O)C[C@H]1O,–,–,–,inactive,23 µM (active),–,–,–,–,43 µM (active),36.2 µM (active),43.7 µM (active),–,41.9 µM (active),43.6 µM (active),43.7 µM (active)
CC1CC(OC(=O)C(O)c2ccccc2)CC(C)(C)C1 (centres undefined),inactive,inactive,inactive,inactive,–,inactive,inactive,inactive,inactive,–,–,–,–,–,–,–
CC1(C)S[C@@H]2[C@H](NC(=O)Cc3ccccc3)C(=O)N2[C@H]1C(=O)O (tested in a mixture with another compound),inactive,inactive,inactive,inactive,–,inactive,inactive,inactive,inactive,–,–,–,–,–,–,–
COc1ccccc1/C=C/C=O,inactive,inactive,inactive,inactive,–,inactive,inactive,inactive,inactive,–,–,–,–,–,–,–
CCc1cccc(CC)c1NC(=O)CN(CC(=O)O)CC(=O)O,inactive,inactive,inactive,inactive,–,inactive,inactive,inactive,inactive,–,–,–,–,–,–,–

Compound,outcome [1],outcome [2],outcome [3],outcome [4],AC50 [5],outcome [6],outcome [7],outcome [8],outcome [5],AC50 [6],AC50 [1],AC50 [3],AC50 [4],AC50 [7],AC50 [8],AC50 [2]
O=C1c2c(O)ccc([N+](=O)[O-])c2C(=O)c2c([N+](=O)[O-])ccc(O)c21,–,–,–,–,11.7 µM (active),–,–,–,–,30.2 µM (active),7.2 µM (active),9.74 µM (active),28.7 µM (active),9.58 µM (active),20.7 µM (active),25.4 µM (active)
CC(=C(CCO)SSC(CCO)=C(C)N(C=O)Cc1cnc(C)nc1N)N(C=O)Cc1cnc(C)nc1N,inactive,inactive,inactive,inactive,–,inactive,inactive,inactive,inactive,–,–,–,–,–,–,–
CSc1ccc(/C=C2/C(C)=C(CC(=O)O)c3cc(F)ccc32)cc1,–,inactive,–,inactive,23.1 µM (active),–,–,inactive,–,19.7 µM (active),22.4 µM (active),41.1 µM (active),–,36.4 µM (active),–,–
Cc1cc2c(C(C)C)c(O)c(O)c(C=O)c2c(O)c1-c1c(C)cc2c(C(C)C)c(O)c(O)c(C=O)c2c1O,–,–,–,–,10 µM (active),–,–,–,–,35 µM (active),10 µM (active),6.89 µM (active),29.9 µM (active),10.2 µM (active),33.2 µM (active),30.1 µM (active)
N[C@H](C(=O)O)[C@@H]1CC(Cl)=NO1,–,–,–,–,13.7 µM (active),–,–,–,–,5.35 µM (active),15.8 µM (active),9.5 µM (active),5.91 µM (active),11.4 µM (active),5.46 µM (active),5.51 µM (active)
CC(C)COC(=O)COc1cc(Cl)c(Cl)cc1Cl,inactive,inactive,inactive,inactive,–,inactive,inactive,inactive,inactive,–,–,–,–,–,–,–
Nc1cnn([C@@H]2O[C@H](CO)[C@@H](O)[C@H]2O)c(=O)n1,inactive,–,inactive,–,–,–,inactive,–,inactive,6.26 µM (active),–,–,2.28 µM (active),–,1.34 µM (active),3.04 µM (active)
Nc1cc(S(=O)(=O)O)cc2cc(S(=O)(=O)O)cc(O)c12,inactive,inactive,inactive,inactive,–,inactive,inactive,inactive,inactive,–,–,–,–,–,–,–
O=C(c1cc2ccccc2o1)N1CCN(Cc2ccccc2)CC1,inactive,inactive,inactive,inactive,–,inactive,inactive,inactive,inactive,–,–,–,–,–,–,–
O=C(O)c1cc(-c2ccccc2)nc2ccccc12,inactive,inactive,inactive,inactive,–,inactive,inactive,inactive,inactive,–,–,–,–,–,–,–
CCCCCCCCCOC(=O)c1ccc(O)cc1,–,–,inactive,inactive,23 µM (active),inactive,inactive,–,–,–,53.3 µM (active),–,–,–,39.3 µM (active),80.5 µM (active)
O=C(/C=C/c1ccc([N+](=O)[O-])cc1)c1ccccc1,inactive,inactive,inactive,inactive,–,inactive,inactive,inactive,inactive,–,–,–,–,–,–,–
CC(C)C[C@H](NC(=O)CNC(=O)[C@H](Cc1ccc(O)cc1)NC(=O)[C@H](CO)NC(=O)[C@H](Cc1c[nH]c2ccccc12)NC(=O)[C@H](Cc1cnc[nH]1)NC(=O)[C@@H]1CCC(=O)N1)C(=O)N[C@@H](CCCN=C(N)N)C(=O)N1CCC[C@H]1C(=O)NCC(N)=O (stereo in doubt),inactive,inactive,inactive,inactive,–,inactive,inactive,inactive,inactive,–,–,–,–,–,–,–
CN1CCN(CCCN2c3ccccc3Sc3ccc(Cl)cc32)CC1,–,–,–,inactive,38.3 µM (active),–,–,–,–,43.3 µM (active),33.8 µM (active),34.7 µM (active),–,34.4 µM (active),43.7 µM (active),43.7 µM (active)
NC1(c2ccc(-c3nc4ccn5c(=O)[nH]nc5c4cc3-c3ccccc3)cc2)CCC1,inactive,inactive,inactive,inactive,8.62 µM (active),inactive,inactive,inactive,–,–,–,–,–,–,–,–
CC(C)COCC(CN(Cc1ccccc1)c1ccccc1)N1CCCC1 (centres undefined),inactive,inactive,inactive,inactive,–,inactive,inactive,inactive,inactive,–,–,–,–,–,–,–
CN=C(N)NCCC[C@H](N)C(=O)O,inactive,inactive,inactive,inactive,–,inactive,inactive,inactive,inactive,–,–,–,–,–,–,–
Nc1ccc(S(=O)(=O)Nc2ccc(Cl)nn2)cc1,inactive,inactive,inactive,inactive,–,inactive,inactive,inactive,inactive,–,–,–,–,–,–,–
CCO[Si](CCCCl)(OCC)OCC,inactive,–,inactive,–,–,inactive,inactive,inactive,inactive,–,–,–,86.2 µM (active),–,–,87.7 µM (active)
C(=C\c1ccccc1)/CN1CCN(C(c2ccccc2)c2ccccc2)CC1,inactive,inactive,inactive,inactive,–,inactive,inactive,inactive,inactive,–,–,–,–,–,–,–
CC1=C[C@H](O)CC(C)(C)[C@H]1/C=C/C(C)=C/C=C/C(C)=C/C=C/C=C(C)/C=C/C=C(C)/C=C/C1=C(C)C[C@@H](O)CC1(C)C,inactive,inactive,inactive,–,35.3 µM (active),–,–,–,–,38.4 µM (active),–,–,39.9 µM (active),43 µM (active),34.8 µM (active),–
